# Laboratory results taken from publication PMC4336329 (PLoS ONE, 2015).
# In all, about 310,000 compounds went through this assay and about 14,000 (4.5%) showed an effect of 50% or more. The effect is printed as a negative number. What follows is part of a selection rich in strong results, with near analogues and random picks from the rest.
# Target: human ether-à-go-go-related gene (hERG) potassium channel (human, UniProt Q12809)
# Test: primary screen, population patch clamp on CHO cells stably expressing hERG; higher = less effect of the substance
# 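Also: peak tail current of the secondary pulse compared with the same well before compound.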
# Sequence of human ether-à-go-go-related gene (hERG) potassium channel (Q12809 whole entry, looked up): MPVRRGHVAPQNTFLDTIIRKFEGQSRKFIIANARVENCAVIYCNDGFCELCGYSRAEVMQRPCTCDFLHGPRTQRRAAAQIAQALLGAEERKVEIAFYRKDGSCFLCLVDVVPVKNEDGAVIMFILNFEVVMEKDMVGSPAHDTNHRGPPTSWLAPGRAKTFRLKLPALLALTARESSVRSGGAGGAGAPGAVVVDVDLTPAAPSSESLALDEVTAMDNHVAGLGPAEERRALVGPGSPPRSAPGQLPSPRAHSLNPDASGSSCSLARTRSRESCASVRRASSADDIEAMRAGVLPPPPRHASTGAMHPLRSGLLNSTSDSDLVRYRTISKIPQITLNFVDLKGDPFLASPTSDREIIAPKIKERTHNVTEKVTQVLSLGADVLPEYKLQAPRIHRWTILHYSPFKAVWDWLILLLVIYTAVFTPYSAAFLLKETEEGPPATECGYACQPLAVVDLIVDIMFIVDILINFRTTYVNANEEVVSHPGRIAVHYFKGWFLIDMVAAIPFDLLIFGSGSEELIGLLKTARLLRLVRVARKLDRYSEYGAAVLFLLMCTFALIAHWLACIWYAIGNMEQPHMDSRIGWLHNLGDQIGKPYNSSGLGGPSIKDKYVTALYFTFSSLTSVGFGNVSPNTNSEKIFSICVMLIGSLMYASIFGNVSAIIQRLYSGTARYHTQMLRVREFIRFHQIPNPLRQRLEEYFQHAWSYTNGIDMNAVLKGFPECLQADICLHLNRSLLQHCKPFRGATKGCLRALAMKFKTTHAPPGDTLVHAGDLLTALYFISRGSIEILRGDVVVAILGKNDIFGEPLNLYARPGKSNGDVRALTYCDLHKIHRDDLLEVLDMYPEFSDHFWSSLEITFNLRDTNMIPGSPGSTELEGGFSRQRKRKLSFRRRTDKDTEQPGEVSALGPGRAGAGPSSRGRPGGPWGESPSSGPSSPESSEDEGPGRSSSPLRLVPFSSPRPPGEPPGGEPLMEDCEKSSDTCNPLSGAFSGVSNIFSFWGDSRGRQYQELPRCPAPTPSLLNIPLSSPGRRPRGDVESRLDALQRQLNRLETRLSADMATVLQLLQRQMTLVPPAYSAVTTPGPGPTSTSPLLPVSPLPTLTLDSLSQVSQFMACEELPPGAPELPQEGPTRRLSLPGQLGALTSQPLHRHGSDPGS
row,Structure (SMILES),"hERG current change (%, negative = inhibition) at 10uM [%]"
1,COc1ccc(N2CCN(C(=O)CSc3nnc4c5cc(C)ccc5n(C)c4n3)CC2)cc1,-13.9
2,O=C(C[n+]1cn(C(F)F)c2ccccc21)c1ccc(OC(F)F)cc1.[Br-],-74.9
3,NC(=O)c1c(NC(=O)C2c3ccccc3Oc3ccccc32)sc2c1CCCCC2,6.4
4,Cc1ccccc1N1C(=O)C2ON(c3ccccc3)C(c3ccco3)C2C1=O (stereo not shown),16.8
5,O=C(NCCN1CCOCC1)Nc1ccccc1,-6.63
6,Cc1cc(=O)[nH]c(SCC(=O)Nc2ccc(S(=O)(=O)N3CCCCC3)cc2)n1,-6.37
7,Cc1cc(C)c2nc(SCC#N)cc(C)c2c1,13.5
8,COc1ccc(S(=O)(=O)N2CCCCCC2)cc1NC(=O)c1ccccc1,10.5
9,Cc1ccc(S(=O)(=O)Nc2ccc(C(=O)NCc3ccccn3)cc2)cc1,-7.17
10,O=C(NCc1ccco1)C(=O)c1cn(CC(=O)N2CCCCC2)c2ccccc12,19.3
11,Cc1ccc(-c2nn(-c3ccccc3)cc2C(=O)NCCCN2CCCC2=O)cc1,-17.1
12,COc1ccc2sc(N(CCCN(C)C)C(=O)c3nc4ccccc4s3)nc2c1.Cl,-5.36
13,CC(=O)Nc1ccc(S(=O)(=O)N2CCSC2c2ccc(C)cc2)cc1 (stereo not shown),2.9
14,Cc1ccc(/C=C/C(=O)NCCc2c[nH]c3ccccc23)o1,-7.78
15,Cc1ccc(-c2ccc(=O)n(CC(=O)NCCN(CC(C)C)CC(C)C)n2)cc1,-16.3
16,C[C@]12CC[C@@H]3c4ccc(OS(=O)(=O)[O-])cc4CC[C@H]3[C@@H]1CCC2=O.[Na+],16.9
17,O=C(NC1CCSc2ccccc21)c1ccc(Cl)c(S(=O)(=O)N2CCOCC2)c1 (stereo not shown),7.48
18,COc1cccc(-c2ccc(NC(=O)C3CCCN(CCCn4nc(C)cc4C)C3)cc2)c1 (stereo not shown),-66
19,Cc1ccc(S(=O)(=O)N(C)CCCC(=O)Nc2ccc(F)cc2)cc1,-30.1
20,CCn1c(CC(=O)Nc2ccccc2F)nnc1SCC(=O)N1CCN(c2ccccc2)CC1,1.15

row,Structure (SMILES),"hERG current change (%, negative = inhibition) at 10uM [%]"
1,C/C(=N\NC(=O)CNc1ccccc1)c1ccccc1,-12.8
2,CCOC(=O)c1c(CN2CCN(C)CC2)oc2ccc(O)cc12,-38
3,Cc1ccc(C(c2nnnn2CC2CCCO2)N2CCN(C(=O)c3ccco3)CC2)cc1 (stereo not shown),-4.13
4,Cc1nn(-c2cc(N3CCOCC3)ccc2[N+](=O)[O-])c(=O)c2ccccc12,-4.66
5,O=C(NCCCN1CCN(c2ccccc2F)CC1)C1CCN(S(=O)(=O)c2cccs2)CC1,-60.6
6,CC(Oc1ncnc2ccccc12)C(=O)Nc1cccc(S(=O)(=O)N2CCOCC2)c1 (stereo not shown),-11.3
7,O=C(NC1CCCN(Cc2ccc(Cl)cc2)C1)c1ccccc1C(F)(F)F (stereo not shown),-16.9
8,COc1cc(S(=O)(=O)N2CCN(C)CC2)c(OC)cc1Cl,13.2
9,O=C(NN1C(=O)c2ccccc2NC1c1ccco1)c1ccccc1 (stereo not shown),-0.469
10,Cc1ccnc(N2CCC(C(=O)NCc3ccc(F)cc3)CC2)n1,-12
11,N=c1c(C(=O)NCC2CCCO2)cc2c(=O)n3ccccc3nc2n1Cc1ccccc1Cl (stereo not shown),-67.9
12,O=C(O)CCc1cccnc1,7.55
13,Cc1ccc(OCCCNC2CCCC2)cc1,-0.454
14,COc1ccccc1NC(=O)CN1CCN(CC(=O)Nc2ccccc2Cl)CC1,2.56
15,O=C(CCN1CCN(Cc2ccccc2)CC1)NNC(=O)Nc1cccc(Cl)c1,-47
16,COc1ccc(C(=O)CCN2CCCCCC2)cc1.Cl,-20
17,CC(C)COc1ccc(C(=O)Nc2ccc(N3CCOCC3)cc2N2CCOCC2)cc1,1.07
18,COc1ccc(-c2csc(N(Cc3ccco3)C(=O)c3cccs3)n2)cc1,-3.17
19,COc1ccc(-n2nc3c(c2NC(=O)COc2ccccc2)CS(=O)C3)cc1 (stereo not shown),-28.2
20,Br.Cn1c(=N)n(CC(=O)c2ccccc2)c2ccccc21,-12.4

row,Structure (SMILES),"hERG current change (%, negative = inhibition) at 10uM [%]"
1,COc1ccc(CC(=O)NC(C)c2nnc(SCCOc3ccc(OC)cc3)n2C)cc1 (stereo not shown),-11.2
2,Cc1nc2ccc([N+](=O)[O-])cc2c(=O)n1Cc1cccc(Br)c1,-4.24
3,O=C(CN1CCN(C(=O)C2CCCO2)CC1)Nc1cc(Cl)ccc1Cl (stereo not shown),-61.9
4,CSc1ccc(CN2CCN(C(=O)c3ccc([N+](=O)[O-])cc3)CC2)cc1.O=C(O)C(=O)O,-77.2
5,COc1ccc(S(=O)(=O)Nc2ccc3oc(C)c(C(=O)O)c3c2)cc1,21.3
6,O=[N+]([O-])c1ccccc1-n1cnc2ccccc21,-18.2
7,CCOC(=O)c1cnc2ccc(OCC)cc2c1N1CCN(C)CC1.Cl,-47.8
8,O=C(/C=C/c1ccc(Br)cc1)NCCCn1ccnc1,-57
9,O=C(CSc1nc2ccccc2c(=O)n1Cc1ccc(C(=O)NC2CC2)cc1)NCc1ccco1,-51.5
10,CCCc1cc(N2CCCC(C(=O)Nc3c(OC)cccc3OC)C2)n2ncnc2n1 (stereo not shown),-10.7
11,O=C1CC(=C(c2ccccc2)c2ccccc2)C(=O)N1CCCCN1CCN(c2ccccc2)CC1,-63.3
12,COc1ccc(OC)c(C(c2nnnn2C2CCCC2)N2CCc3ccccc3C2)c1 (stereo not shown),-11.1
13,Cc1cc(C)n(-c2nc3ccccc3nc2N2CCN(S(=O)(=O)c3ccc(F)c(C)c3)CC2)n1,9.54
14,COc1ccc(C(=O)Nc2ccnn2C2CCN(C3CCC3)CC2)cc1,20.7
15,CCc1cc(=O)oc2cc(C)cc(OC(C)C(=O)NCc3ccncc3)c12 (stereo not shown),-56.8
16,NC(=O)CSc1nnc(NC(=O)c2cccc(S(=O)(=O)N3CCCCC3)c2)s1,25.3
17,O=C(NCC1CCCN(Cc2cccc(F)c2)C1)c1cccc2ccccc12 (stereo not shown),-17.6
18,CC1(C)Cc2c(sc(NC(=O)c3ccc4ncsc4c3)c2C(N)=O)C(C)(C)N1,-30.5
